{"source": "PubChem BioAssay AID686970", "about": "(National Center for Advancing Translational Sciences (NCATS), 2013)", "note": "Screen size: about 360,000 compounds; about 6,000 (1.7%) were called active. Another 8% or so got no clear call; they are omitted. The list comes from a sample in which actives are over-represented; it also holds similar structures and randomly drawn compounds. Entries that show only a call come without a potency. A number with no mark means an inactive call. Calls follow the shape of the dose curve; as a rule, active = well fitted cell-killing curve with a large enough effect; inconclusive = small, poorly fitted or top-dose-only effect, or effect the other way; inactive = flat fitted curve, though single readings scatter. Potency is read from the fitted curve at half-maximal effect."}
{"assay": "qHTS for induction of synthetic lethality in tumor cells producing 2HG: qHTS for the HT-1080-NT fibrosarcoma cell line;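 also: NT is the 2HG producing partner of a matched IDH1 knockdown line; nearly all actives have a fitted effect of over 55% in size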", "details": "HT-1080-NT fibrosarcoma viability, CellTiter-Glo ATP luminescence, 48 h; series mostly up to 46.1 µM", "outline": "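HT-1080-NT; 750 cells/well; 5% FBS RPMI; 48 h compound, 37 degrees C; CellTiter-Glo luminescence; curve fitting and curve-class assignment.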"}
{"smiles": "Clc1cc(-c2ccc(/C=N/n3cnnc3)o2)ccc1Br", "Potency": "inactive"}
{"smiles": "COc1cccc(CNc2nc(NCc3cccs3)nc3ccsc23)c1", "Potency": "18.4 µM (active)"}
{"smiles": "CN1C(CC(=O)Nc2ccc(Br)cc2)c2ccccc2CC1(C)C", "note": "(stereo not drawn)", "Potency": "18.4 µM (active)"}
{"smiles": "CC(=O)Nc1ccc(NC(=O)COC(=O)c2ccccc2C(=O)c2ccccc2)cc1", "Potency": "inactive"}
{"smiles": "COc1ccc(C(C(=O)NC2CCCCC2)N(C(=O)c2snc(C(N)=O)c2N)c2ccccc2OC)cc1", "note": "(stereo not drawn)", "Potency": "inactive"}
{"smiles": "Cc1cccc(NC(=O)C(C)SCc2ccccc2)c1", "note": "(stereo not drawn)", "Potency": "inactive"}
{"smiles": "COc1ccc(-c2nc3cnccn3c2NC2CCCCC2)cc1-c1cccc(Cl)c1", "Potency": "18.4 µM (active)"}
{"smiles": "Cn1nccc1NC(=O)Nc1ccc(OC(F)(F)F)cc1", "Potency": "inactive"}
{"smiles": "CC(=O)Nc1ccc(CNc2nc(NCCN(C)C)nc3cc(-c4ccccc4)sc23)cc1", "Potency": "11.6 µM (active)"}
{"smiles": "COc1cccc(-n2c(SCC(=O)NC3CCS(=O)(=O)C3)nc3ccccc3c2=O)c1", "note": "(stereo not drawn)", "Potency": "inactive"}
{"smiles": "CC1(C(=O)Nc2ccccc2Br)CCN1C(=O)CC1CC1", "note": "(stereo not drawn)", "Potency": "inactive"}
{"smiles": "Clc1ccc(-c2cc(C3CCNCC3)[nH]n2)c(Cl)c1", "Potency": "23.1 µM (active)"}
{"smiles": "O=S(=O)(NCc1cccnc1)c1ccc(Br)s1", "Potency": "inactive"}
{"smiles": "CCCCNC(=O)C[C@@H]1C[C@@]2(C(=O)OCC)CCC=C2N(Cc2cccc3ccccc23)C1=O", "Potency": "inactive"}
{"smiles": "Cc1cccc(NS(=O)(=O)c2ccc(-c3cnc(C4CC4)o3)cc2)c1", "Potency": "5.17 µM (active)"}
{"smiles": "C=CCn1c2c(c3ccccc31)CCC2", "Potency": "inactive"}
{"smiles": "Cc1cc(OCC(=O)Nc2nccs2)c2c(C)c(C)c(=O)oc2c1", "Potency": "inactive"}
{"smiles": "Cc1cccc(C)c1Cn1c(C)c(C(=O)NCc2cccc(Cl)c2)sc1=O", "Potency": "inactive"}
{"smiles": "CN(c1ccccc1)S(=O)(=O)c1cc(C(=O)Nc2nc3ccccc3[nH]2)ccc1Cl", "Potency": "inactive"}
{"smiles": "O=C(Nc1ccc(Cl)cn1)c1ccccc1-c1ccccc1", "Potency": "inactive"}
{"smiles": "CCOC(=O)c1c(NC(=S)SC)sc(C(=O)N2CCc3ccccc3C2)c1C", "Potency": "inactive"}
{"smiles": "Cc1ccc(NC(=O)COC(=O)CN2CCSC2=O)cc1F", "Potency": "inactive"}
{"smiles": "CCOc1cc(/C=C(\\C#N)c2nc(-c3cccs3)c(NC(C)=O)s2)ccc1O", "Potency": "3.26 µM (active)"}
{"smiles": "Cc1cccc(C(=O)Nc2nnc(S(=O)(=O)N3CCCCCC3)s2)c1", "Potency": "inactive"}
{"smiles": "Cc1cccc(CNC(=O)c2sc(=O)n(Cc3ccccc3C)c2C)c1", "Potency": "inactive"}
{"smiles": "O=C(C1CCN(S(=O)(=O)c2cccs2)CC1)N1CCCCCC1", "Potency": "inactive"}
{"smiles": "COc1ccc(CN2CCC(C)(Oc3cccc(F)c3)C2)c2ccccc12", "note": "(stereo not drawn)", "Potency": "inactive"}
{"smiles": "CC1=C(C(=O)N2CCOCC2)CC(CC(=O)NCCCN(C)C)C(=O)N1Cc1ccc(C(C)(C)C)cc1", "note": "(stereo not drawn)", "Potency": "inactive"}
{"smiles": "O=C1CC[C@@H](C(=O)N2CSC[C@@H]2C(=O)Nc2ccc(C(F)(F)F)cc2)N1", "Potency": "inactive"}
{"smiles": "CCOc1ccc(CCN2C(=O)c3cccnc3C2=O)cc1OCC", "Potency": "inactive"}
{"smiles": "CC(=O)Nc1ccc(Nc2c3ccccc3nc3ccccc23)cc1", "Potency": "14.6 µM (active)"}
{"smiles": "Cc1ccc(S(=O)(=O)N2C[C@]3(O)C[C@@H]4C(=O)N(c5ccccc5)C(=O)[C@@H]4C[C@]3(OC(=O)NC3CC3)C2)cc1", "Potency": "inactive"}
{"smiles": "O=C(NC1CCCCC1)c1ccc(-c2ccc(Cl)cc2)o1", "Potency": "18.4 µM (active)"}
{"smiles": "COC(=O)C1=CN(Cc2ccc(OC)c(OC)c2)C=C(C(=O)OC)C1c1cccs1", "Potency": "inactive"}
{"smiles": "CCN(C(=O)Nc1cccc2ccccc12)c1ccccc1", "Potency": "inactive"}
{"smiles": "O=c1cc(CN2CCCCCCC2)c2c(ccc3ccccc32)o1", "Potency": "inactive"}
{"smiles": "CCc1nc2c(=O)[nH]cnc2o1", "Potency": "inactive"}
{"smiles": "COCCSc1nnc(NC(=O)CCS(=O)(=O)Cc2ccccc2)s1", "Potency": "inactive"}
{"smiles": "OCCc1ccc(NCCc2ccco2)cc1", "Potency": "inactive"}
{"smiles": "CCN(/N=C/c1ccccc1)c1cc(=O)n(C)c(=O)[nH]1", "Potency": "inactive"}
{"smiles": "CC(C)C[C@H]1CNC(=S)N1C[C@H]1CCCN1C[C@H](Cc1ccc(O)cc1)N1C[C@H](Cc2ccc(O)cc2)N(CC2CCCCC2)C1=S", "Potency": "20.6 µM (active)"}
{"smiles": "Cc1cc(C)c2nc(N(CCN(C)C)C(=O)/C=C/c3cccs3)sc2c1", "Potency": "inactive"}
{"smiles": "O=C1CCC(C(=O)OCC(=O)Nc2ccc(OC(F)F)cc2)=NN1", "Potency": "inactive"}
{"smiles": "O=C1/C(=C\\c2cccnc2)CN(Cc2ccccc2)C/C1=C\\c1cccnc1", "Potency": "1.3 µM (active)"}
{"smiles": "COc1cccc(CN(C)CC(=O)Nc2ccccc2C(=O)Nc2ccccc2)c1", "Potency": "inactive"}
{"smiles": "OC(c1ccccc1)c1nc(-c2cnc3ccccc3c2)cs1", "note": "(stereo not drawn)", "Potency": "inactive"}
{"smiles": "CC1(C(=O)NS(=O)(=O)c2cccc(OC(F)F)c2)CCN1C(=O)COc1ccc(Cl)cc1", "note": "(stereo not drawn)", "Potency": "inactive"}
{"smiles": "Cc1nnnn1/C(=C\\c1ccccc1)C(=O)OCC(=O)N1CC2(C)CC1CC(C)(C)C2", "note": "(stereo not drawn)", "Potency": "23.1 µM (active)"}
{"smiles": "CCOC(=O)N1CCN(C(=O)C2CCN(S(=O)(=O)c3cc(Cl)ccc3OCC)CC2)CC1", "Potency": "inactive"}
{"smiles": "Cc1cc(OCc2ccc(C(=O)Nc3ccc(C(=O)O)cc3)o2)ccc1Cl", "Potency": "11.6 µM (active)"}
{"smiles": "CC(Nc1nc(C(F)(F)F)nc2ccccc12)c1cccs1", "note": "(stereo not drawn)", "Potency": "20.6 µM (active)"}
{"smiles": "COc1ccc(CNc2nccs2)cc1", "Potency": "inactive"}
{"smiles": "Cc1nnc(OCC(=O)NCCC2=CCCCC2)c2ccccc12", "Potency": "inactive"}
{"smiles": "C[C@H](CO)N1C[C@H](C)[C@H](CN(C)C(=O)c2ccncc2)OCc2ccccc2-c2c(n(C)c3ccccc23)C1=O", "Potency": "inactive"}
{"smiles": "CC1=NN(c2ccc(Cl)c(C(=O)O)c2)C(=O)/C1=C/c1ccc(-c2ccccc2[N+](=O)[O-])o1", "Potency": "inactive"}
{"smiles": "CC1(C)C2CCC1(C)C(OC(=O)c1ccc(O)cc1)C2", "note": "(stereo not drawn)", "Potency": "inactive"}
{"smiles": "N#CCCN(C(=O)Nc1ccc(Cl)c(Cl)c1)C1CCCCC1", "Potency": "inactive"}
{"smiles": "Cc1ccc(-c2ccc(CN3C(C(C)C)C(=O)N(Cc4cn(CCC5OCCCO5)nn4)CCS3(=O)=O)cc2)cc1", "note": "(stereo not drawn)", "Potency": "inactive"}
{"smiles": "Cc1nn(C)c(C)c1NS(=O)(=O)c1ccc(OC(F)(F)F)cc1", "Potency": "inactive"}
{"smiles": "NC(=O)CSc1nnc(NC(=O)c2ccc(Br)o2)s1", "Potency": "inactive"}
{"smiles": "Clc1ccc2nc(-c3ccccc3)nc(C(Cl)Cl)c2c1", "Potency": "4.61 µM (active)"}
{"smiles": "O=C(NCc1cccc(C(F)(F)F)c1)c1ccc2sc(COCCO)nc2c1", "Potency": "inactive"}
{"smiles": "CN(C)c1nc(=Nc2cccc(Cl)c2)ss1", "Potency": "inactive"}
{"smiles": "CCc1ccccc1NC(=O)[C@@H]1CCC(=O)N1C1OC(=O)c2c1ccc(OC)c2OC", "note": "(stereo partly drawn)", "Potency": "inactive"}
{"smiles": "CCCNC(=O)C1(C)CCN(Cc2ccc(Cl)c(Cl)c2)C1", "note": "(stereo not drawn)", "Potency": "inactive"}
{"smiles": "COc1ccccc1CN1CCN(C(c2ccccc2)c2ccccc2)CC1", "Potency": "inactive"}
{"smiles": "COc1ccc(OC)c(NC(=O)C2CCCN2S(=O)(=O)c2ccc3c(c2)CC(C)N3C(C)=O)c1", "note": "(stereo not drawn)", "Potency": "inactive"}
{"smiles": "Cc1cc(=O)c2ccc(NC(=O)c3ccccc3)cc2[nH]1", "Potency": "inactive"}
{"smiles": "Cc1ccnc(SC2CC(=O)N(c3ccccc3)C2=O)n1", "note": "(stereo not drawn)", "Potency": "inactive"}
{"smiles": "Cc1cc(C(=O)Nc2nnc(C3CC3)s2)c(C)s1", "activity, negative = less viability": "-2.13% [at 9.24 µM]"}
{"smiles": "O=C(CN1CCN(Cc2ccccc2)CC1)Nc1ccc(F)c(F)c1", "Potency": "inactive"}
{"smiles": "CCCNC(=O)C1(C)CCCN(Cc2c(C)nn(-c3ccccc3)c2C)C1", "note": "(stereo not drawn)", "Potency": "inactive"}
{"smiles": "O=C(Nc1nnc(SCc2c(Cl)cccc2Cl)s1)c1cccc([N+](=O)[O-])c1", "Potency": "inactive"}
{"smiles": "COc1ccc(C(=O)N/N=C2\\CCS(=O)(=O)c3ccc(F)cc32)cc1OC", "Potency": "20.6 µM (active)"}
{"smiles": "CCCNC(=O)C1(C)CCCN(C(=O)c2cccc(OC(C)=O)c2C)C1", "note": "(stereo not drawn)", "Potency": "inactive"}
{"smiles": "Cc1ccc(C(=O)Nc2c(-c3ccccc3)[nH][nH]c2=O)cc1", "Potency": "inactive"}
{"smiles": "COc1ccc(Cl)cc1NC(=O)C1CC(=O)N(c2ccc(F)cc2)C1", "note": "(stereo not drawn)", "Potency": "inactive"}
{"smiles": "COc1ccc(-c2cc3c(c4c2ccn4C)C2CCC3C2)cn1", "note": "(stereo not drawn)", "Potency": "inactive"}
{"smiles": "FC(F)(F)Oc1ccccc1C(c1nnnn1C1CCCCC1)N1CCN(C/C=C/c2ccccc2)CC1", "note": "(stereo not drawn)", "Potency": "inactive"}
{"smiles": "O=C(C(=O)N1CCN(c2ccccc2)CC1)c1ccc2c(c1)OCO2", "Potency": "inactive"}
{"smiles": "COC(=O)C[C@@H]1C=C[C@@H](NC(=O)c2cccnc2)[C@@H](CO)O1", "Potency": "inactive"}
{"smiles": "Cc1nc2ccccc2nc1CC(O)(c1ccccc1)c1ccccc1", "Potency": "inactive"}
{"smiles": "O=C1c2ccccc2-c2ccccc2NC1O", "note": "(stereo not drawn)", "Potency": "inactive"}
{"smiles": "CC1(C(=O)NS(=O)(=O)c2ccc(Cl)cc2)CCN1C(=O)CC1CCCC1", "note": "(stereo not drawn)", "Potency": "inactive"}
{"smiles": "OC(c1ccccc1)c1nc(/C=C/c2ccc(C(F)(F)F)cc2)cs1", "note": "(stereo not drawn)", "Potency": "inactive"}
{"smiles": "CC1(C(=O)NCc2ccc3c(c2)OCO3)CCN1C(=O)Cc1cccc2ccccc12", "note": "(stereo not drawn)", "Potency": "inactive"}
{"smiles": "COc1ccc(NC(=O)c2c(C)oc3c2CCCC3)cc1", "Potency": "inactive"}
{"smiles": "CCCNC(=O)C1(C)CCN1C(=O)Cc1ccc(-c2ccccc2)cc1", "note": "(stereo not drawn)", "Potency": "inactive"}
{"smiles": "COc1cccc(CNC(=O)[C@@H]2CCCN2C(=O)[C@@H]2CCCN2C(=O)c2ccccc2)c1", "Potency": "inactive"}
{"smiles": "Nc1ncnc2c1ncn2[C@@H]1O[C@H](C(=O)N2CCSC2)[C@@H](O)[C@H]1O", "Potency": "inactive"}
{"smiles": "O=C(COC(=O)c1ccc(S(=O)(=O)N2CCCCCC2)cc1)Nc1ccccc1C(F)(F)F", "Potency": "inactive"}
{"smiles": "Cc1ccc(S(=O)(=O)N2CCN(c3ncnc4ccccc34)CC2)cc1", "Potency": "inactive"}
{"smiles": "OC[C@@H]1CN(Cc2ccc(Cl)cc2)C[C@H](n2cnc3c(NCc4ccncc4)ncnc32)O1", "Potency": "inactive"}
